Calls of active or inactive are those of the source.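 The calls were made as follows, unless noted: active = inhibition of the reporter signal at or above 50%; inactive = inhibition below 50%.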
Columns and labels:
[1] = inhibitors of TNFa-induced NFkB p65 translocation, primary screen, imaging, HUVEC, MLSMR starter and 10KST1 sets (AID 438;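 active = inhibition above 20% together with a positive visual image hit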;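 also: compound added about 3h40 before a 20 min TNFalpha stimulation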;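 as to inhibition: signal is the nuclear over cytoplasmic p65 intensity ratio per well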); settings: HUVEC TNFa-induced p65 nuclear translocation; cell count: measured here: nuclei count (cytotoxicity indicator), at 2.08 µM; inhibition: at 2 µM, stronger effect = higher value, 0% TNFa-plus-vehicle, 100% no-TNFa wells
[2] = inhibitors of mutant huntingtin aggregation, primary screen, imaging, exon1htt(103Q)mCFP cells, high-content imaging (AID 483;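 active = visual image review flags a hit and inhibition of aggregation exceeds 20%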;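 also: compound exposure lasted 3 days before fixation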;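 as to nuclei count: percent of the per-plate median nuclei count of sample wells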); settings: exon1htt(103Q)mCFP cell line, aggregate imaging, at 2 µM; inhibition of aggregation: stronger effect = higher value; nuclei count: measured here: cell count, toxicity
[3] = inhibitors of E-selectin induction by TNFa, primary screen, imaging, HUVEC, immunofluorescence, MLSMR starter and 10KST1 sets (AID 487;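 active = visually confirmed hit in the image check and inhibition above 20%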;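 as to inhibition: signal is fraction of cell area covered by stained E-selectin grains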;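 as to nuclei count: 100% = median nuclei count of all wells on the same plate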); settings: HUVEC TNFalpha-induced E-selectin immunofluorescence imaging, at 2 µM; inhibition: stronger effect = higher value; nuclei count: measured here: cell number, toxicity
[4] = molecular target: Voltage-gated potassium channel subunit beta-2 (Rattus norvegicus) (UniProt P62483); assay: KvBeta enzyme negative modulators, primary screen, biochemical, NADPH fluorescence (AID 622;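 active = fluorescence slope higher than the sample average by over 3 SD, cut at about -0.22 in these data, passing the limit was not always enough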;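 also: slope of raw intensity against log time taken from 70 to 1610 s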); settings: recombinant KvBeta, 4-cyanobenzaldehyde reduction, at 10 µM, stronger effect = higher value
Sequence of Voltage-gated potassium channel subunit beta-2 (Rattus norvegicus) (P62483 whole entry, looked up): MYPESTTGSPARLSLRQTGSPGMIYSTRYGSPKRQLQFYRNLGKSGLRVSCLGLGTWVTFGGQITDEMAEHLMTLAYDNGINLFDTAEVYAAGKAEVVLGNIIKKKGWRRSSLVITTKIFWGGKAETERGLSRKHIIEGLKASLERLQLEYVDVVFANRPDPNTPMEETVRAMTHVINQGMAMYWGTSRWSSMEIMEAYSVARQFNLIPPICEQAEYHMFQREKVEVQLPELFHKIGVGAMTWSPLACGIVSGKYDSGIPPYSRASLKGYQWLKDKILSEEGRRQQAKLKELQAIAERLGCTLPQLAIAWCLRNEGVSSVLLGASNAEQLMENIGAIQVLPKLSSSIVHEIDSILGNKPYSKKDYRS

[5] = molecular target: Voltage-gated potassium channel subunit beta-2 (Rattus norvegicus) (UniProt P62483); assay: KvBeta positive modulators, primary screen, biochemical, NADPH fluorescence (AID 623;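 active = NADPH fluorescence slope more negative than the mean of all samples by about 3 SD, 99.7% confidence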;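 also: fluorescence intensity change per second fitted from 20 to 320 s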); settings: Recombinant KvBeta, NADPH fluorescence decrease slope, 10 min; at 10 µM; stronger effect = lower value
[6] = molecular target: Alpha-2C adrenergic receptor (Homo sapiens) (UniProt P18825); assay: modulators of alpha2C/GIRK thallium flux, primary screen, cell-based, HEK293 alpha2C/GIRK1/2 (AID 624;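 active = fluorescence slope after compound addition differing from the mean of all screened samples at 99.7% confidence, in either direction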;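 also: slope of fluorescence ratio to pre-addition baseline per second over 15 to 24 s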); settings: thallium flux BTC fluorescence, at 10 µM, actives lie on both sides
Sequence of Alpha-2C adrenergic receptor (Homo sapiens) (P18825 whole entry, looked up): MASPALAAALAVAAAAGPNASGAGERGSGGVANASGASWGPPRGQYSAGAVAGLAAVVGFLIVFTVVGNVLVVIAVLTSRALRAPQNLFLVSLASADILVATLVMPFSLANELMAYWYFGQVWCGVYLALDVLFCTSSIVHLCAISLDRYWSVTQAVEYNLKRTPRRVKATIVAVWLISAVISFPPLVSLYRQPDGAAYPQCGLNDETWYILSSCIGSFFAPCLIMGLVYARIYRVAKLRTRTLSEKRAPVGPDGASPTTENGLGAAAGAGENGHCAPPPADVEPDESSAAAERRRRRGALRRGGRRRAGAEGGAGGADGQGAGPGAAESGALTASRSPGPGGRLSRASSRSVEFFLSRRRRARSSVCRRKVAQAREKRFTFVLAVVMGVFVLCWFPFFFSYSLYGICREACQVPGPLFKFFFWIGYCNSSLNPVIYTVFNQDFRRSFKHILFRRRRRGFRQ

[7] = inhibitors of Sendai virus-induced IRF3 signaling, primary screen, TLR/RLR signaling modifier project, cell-based, Sendai virus stimulus, luciferase, 10K MLSCN set (AID 602276;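 active = inhibition at or above 50% at 10 µM; inactive = inhibition below 50%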;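 also: firefly luciferase from ISG56 promoter only with Renilla not read in this screen; 0% = Sendai virus plus DMSO and 100% = medium plus DMSO without virus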); settings: HEK293 RL24 IRF3 luciferase reporter, at 10 µM, stronger effect = higher value
[8] = inhibitors of poly I:C-induced TLR3 signaling, primary screen, cell-based, poly I:C stimulus, luciferase, 10K MLSCN set (AID 602277); settings: HEK293-TLR3 RL24 IRF3 luciferase reporter, at 10 µM, stronger effect = higher value

SMILES	cell count [1]	inhibition [1]	inhibition of aggregation [2]	nuclei count [2]	inhibition [3]	nuclei count [3]	fluorescence slope [4]	NADPH fluorescence slope [5]	slope [6]	inhibition [7]	inhibition [8]
Cc1cccc(-c2cc3nc(C)cc(NCCCN(C)C)n3n2)c1	399	-0.5% (inactive)	-9.4% (inactive)	114%	-44.2% (inactive)	98.7%	-0.56 (inactive)	-7.5e-05 (inactive)	0.00413 (inactive)	21% (inactive)	9.1% (inactive)
Cc1c(C(=O)N2CCCC2)sc(NC(=O)c2cccs2)c1C#N	706	17.1% (inactive)	10.4% (inactive)	86.7%	-67.6% (inactive)	130%	-0.504 (inactive)	-8.5e-06 (inactive)	0.00564 (inactive)	14.8% (inactive)	12.4% (inactive)
O=C1CCCC2=C1C1(CCCC1)N=C(Nc1nc3ccccc3s1)N2	687	-4.4% (inactive)	-42.8% (inactive)	139%	-39.4% (inactive)	117%	-0.257 (inactive)	-9.3e-06 (inactive)	0.00377 (inactive)	10.1% (inactive)	2.82% (inactive)
CN(Cc1ccccc1)C(=O)c1ccc2c(c1)OCO2	414	10.6% (inactive)	-8.8% (inactive)	108%	–	156%	-0.595 (inactive)	-2e-05 (inactive)	0.0038 (inactive)	2.22% (inactive)	-20.3% (inactive)
O=C(OCc1nnc(-c2ccc(Cl)cc2)o1)c1ccc(=O)n(Cc2ccccc2)n1	413	1.7% (inactive)	3% (inactive)	99.3%	–	160%	-0.44 (inactive)	-5e-05 (inactive)	0.00426 (inactive)	-5.01% (inactive)	-8.16% (inactive)
Cc1cc(C)n(-c2ccc(C(=O)Oc3ccc4c(c3)OCO4)cc2)n1	440	3.3% (inactive)	17.6% (inactive)	100%	–	148%	-0.468 (inactive)	-2.1e-05 (inactive)	0.00555 (inactive)	7.51% (inactive)	1.41% (inactive)
COc1cccc(C(=O)Nc2ccc(C)cc2)c1	410	-0.2% (inactive)	4.8% (inactive)	95.1%	–	154%	-0.367 (inactive)	4.6e-05 (inactive)	0.00626 (inactive)	-48.7% (inactive)	-91.5% (inactive)
O=C(CCNS(=O)(=O)c1cccc2nsnc12)Nc1ccc2c(c1)OCCO2	565	-17.9% (inactive)	-1.5% (inactive)	120%	-28% (inactive)	119%	-0.421 (inactive)	-0.00049 (inactive)	0.00512 (inactive)	19.3% (inactive)	23.2% (inactive)
CC(=O)N1CCN(Cc2ccc(Br)s2)CC1	362	-3.4% (inactive)	2% (inactive)	114%	-10.6% (inactive)	106%	-0.442 (inactive)	-1.9e-05 (inactive)	0.00639 (inactive)	13.6% (inactive)	20.9% (inactive)
COc1ccc(-n2c(Cc3cccn3C)nnc2SCC(N)=O)cc1	531	-4.4% (inactive)	6.6% (inactive)	63.8%	1.4% (inactive)	99.3%	-0.59 (inactive)	-3.3e-05 (inactive)	0.00644 (inactive)	17.9% (inactive)	27.2% (inactive)
COc1ccc(NC(=O)Nc2ccc(C)cc2OC(F)F)cc1OC	335	-6.5% (inactive)	6.2% (inactive)	91.2%	-38.2% (inactive)	94.2%	-0.422 (inactive)	-5.1e-05 (inactive)	0.00406 (inactive)	1.59% (inactive)	-6.11% (inactive)
O=C(O)CCc1ccc(-c2ccc(F)cc2)n1CC(=O)O	411	7.9% (inactive)	0.9% (inactive)	97%	–	142%	-0.462 (inactive)	-0.000309 (inactive)	0.00527 (inactive)	10.3% (inactive)	19.7% (inactive)
CCN(CC)C1CCCCC1NS(=O)(=O)c1ccc(Cl)cc1 (centres undefined)	528	-9.2% (inactive)	14.4% (inactive)	96.8%	-17.6% (inactive)	82.7%	-0.538 (inactive)	-1.7e-06 (inactive)	0.00692 (inactive)	45.1% (inactive)	28% (inactive)
CNS(=O)(=O)c1cccc(C(=O)OCC(=O)c2cc(C)n(-c3ccc4c(c3)OCO4)c2C)c1	406	2.5% (inactive)	-7.6% (inactive)	97.3%	–	156%	-0.436 (inactive)	-4.7e-05 (inactive)	0.0143 (active)	-1.89% (inactive)	10.6% (inactive)
C=CCSC1=C(C#N)C(c2ccccc2C)CC(=O)N1 (centres undefined)	556	2.1% (inactive)	-12.2% (inactive)	94%	-48.8% (inactive)	174%	-0.601 (inactive)	-1.1e-05 (inactive)	0.00492 (inactive)	-5.91% (inactive)	-13.9% (inactive)
CC(=O)N1CCN(S(=O)(=O)c2cccc(C(=O)Nc3ccc4c(c3)CCC4)c2)CC1	442	10.5% (inactive)	-6.6% (inactive)	118%	-54.2% (inactive)	111%	-0.385 (inactive)	-4e-05 (inactive)	0.00306 (inactive)	9.87% (inactive)	1.5% (inactive)
COc1ccc(CCNC(=O)C2(C)CCC(=O)N2Cc2ccc3c(c2)OCO3)cc1OC (centres undefined)	822	0.6% (inactive)	18.7% (inactive)	106%	-37.2% (inactive)	116%	-0.59 (inactive)	-3.7e-05 (inactive)	0.00743 (inactive)	8.58% (inactive)	36.6% (inactive)
CCCn1c(N)c(C(=O)CSc2nnc(Cc3ccccc3)o2)c(=O)n(C)c1=O	412	1% (inactive)	4.7% (inactive)	99.8%	–	150%	-0.556 (inactive)	0.00012 (inactive)	0.00683 (inactive)	9.61% (inactive)	-3.84% (inactive)
COc1ccc(Br)cc1C1N2CC3(C)CN1CC(C)(C2)C3=O (centres undefined)	435	5.6% (inactive)	6.8% (inactive)	96.9%	–	148%	-0.389 (inactive)	-0.000152 (inactive)	0.00688 (inactive)	-3.74% (inactive)	10.3% (inactive)
C=CCn1c(SCC(=O)O)nnc1-c1cccc(Cl)c1	753	1.3% (inactive)	-0.4% (inactive)	103%	19.3% (inactive)	108%	-0.453 (inactive)	-8e-06 (inactive)	0.00296 (inactive)	8.76% (inactive)	18.9% (inactive)
Cc1ccc(Cn2nnc(C(=O)Nc3cccc(C)c3C)c2N)cc1	457	9.4% (inactive)	1.7% (inactive)	95.1%	–	150%	-0.565 (inactive)	2.2e-07 (inactive)	0.00621 (inactive)	6.59% (inactive)	9.57% (inactive)
Cc1ccccc1N(C)S(=O)(=O)c1ccc2[nH]cc(C(=O)NCC3CCCO3)c(=O)c2c1 (centres undefined)	523	-20.4% (inactive)	17.8% (inactive)	55%	-52.3% (inactive)	104%	-0.404 (inactive)	-4.2e-05 (inactive)	0.00343 (inactive)	-1.58% (inactive)	14.4% (inactive)
CCCCN=CC1=C(O)C(C(=O)OC)C(C)(C)CC1=O (centres undefined)	390	-4.3% (inactive)	10.6% (inactive)	106%	-21.7% (inactive)	123%	-0.392 (inactive)	-6.2e-07 (inactive)	0.0055 (inactive)	-0.949% (inactive)	-9.49% (inactive)
O=C(O)c1cccc(NS(=O)(=O)c2ccc3nnn(O)c3c2)c1	435	10.6% (inactive)	-5.7% (inactive)	108%	–	152%	-0.403 (inactive)	-5.1e-06 (inactive)	0.00611 (inactive)	12.9% (inactive)	18.7% (inactive)

— PubChem BioAssay
